The text below walks through data of PubChem BioAssay (NCATS).

Results filed as inconclusive are left out. Where a call stands in place of a potency, no number is given. Calls of active or inactive are those of the source. Calls come from the whole dose curve; as a rule, active = well fitted activation curve with a large enough effect; inconclusive = small, poorly fitted or top-dose-only effect; inactive = flat fitted curve, though single readings scatter.
Potency is the fitted concentration of half-maximal effect.

This test is described as follows: qHTS for Activators of Parkin Expression: LOPAC Validation Assay (NLuc Reporter) (AID 720572). The conditions noted are these: Parkin promoter NanoLuc reporter cells, luminescence; series mostly up to 46.1 µM. The text has this:
Parkin is an E3 ubiquitin ligase localized in the cytosol of cells expressed in many tissues, including brain, skeletal muscle, heart and liver tissues. One hour after stress induction by mitochondrial uncouplers (which mimic mitochondria damage by decreasing the mitochondrial inner membrane electrochemical gradient that is used to produce ATP), Parkin translocates from the cytosol to mitochondria in many cultured cell types, including neurons and HeLa cells. Administration of other mitochondrial poisons, such as Paraquat and azide in cells lacking mitochondrial DNA (mtDNA), induces Parkin translocation to mitochondria. […] It was proposed that Parkin (together with Pink1) mediates a mitochondrial quality control pathway to maintain organelle population fidelity by removing damaged mitochondria. Understanding the normal physiologic role of Parkin (and Pink1) may uncover novel treatment strategies for sporadic Parkinson's disease patients with mutation in these genes.
A cell based qHTS in 1536 well format was developed assess modulation of Parkin expression using a neuronal cell line that stably expresses a stably expresses a luminescent coincidence reporter (FLuc and NLuc reporters) behind the Parkin promoter. The LOPAC library is used to validate the assay for quantitative high-throughput screening. The data herein reports the signal from the NLuc reporter. An increase in this signal = activation of Parkin expression. For this assay , a positive control normalized signal increase corresponding to a high quality qHTS curve class in both luminescent channels is the desired outcome for this assay.
NIH Chemical Genomics Center [NCGC]
NIH Molecular Libraries Probe Centers Network [MLPCN]
Assay Submitter (PI): Richard Youle, National Institute of Neurological Disorders and Strokes (NINDS), NIH
[1] Narendra, D., et al., Parkin is recruited selectively to impaired mitochondria and promotes their autophagy. J Cell Biol, 2008. 183(5): p.
[2] Suen, D.F., et al., Parkin overexpression selects against a deleterious mtDNA mutation in heteroplasmic cybrid cells. Proc Natl Acad Sci U S A, 2010. […] 11835-40.
[3] Cheng K, Inglese J. A coincedence reporter-gene system for high-throughput screening. Nat Methods. 2012: 9(10);937
Five microliters (1,500 cells/well) of the Parkin coincidence reporter cells were seeded to 1536 well assay plates (Greiner Catalog # 789173-F) and incubated at 37 C, 5% CO2 for 24 hours. Compounds (23 nL) were pinned using the Kalypsys robotic system equipped with 1536 pin head adaptor in 7-point dose response. The assay plates were incubated for additional 24 hr at 37 C, 5% CO2 followed by a volume reduction in each well to 2 uL using an automated plate washer/aspirator. Following the volume reduction,2 uL of FLuc detection reagent and plates were incubated for 10 minutes at room temperature. The FLuc luminescence signal was obtained using the PerkinElmer ViewLux plate imager and then 2 uL of NanoLuc detection reagent was added to the plates. After another 10 minute incubation, NanoLuc signal was obtained using the PerkinElmer ViewLux plate imager as before. Data from each channel was normalized to DMSO (neutral control) and the positive control compounds (100%).
On the technique in general: qHTS replaces the single test concentration by a dilution series.
As for `CC(=O)[C@]1(O)Cc2c(O)c3c(c(O)c2[C@@H](O[C@H]2C[C@H](N)[C@H](O)[C@H](C)O2)C1)C(=O)c1ccccc1C3=O`, the Potency result is “inactive”.

`c1ccc2c(c1)CCCC2C1=NCCN1` (stereo not given): the Potency result was “inactive”.

Take `CCn1cc(C(=O)O)c(=O)c2cc3c(cc21)OCO3`: the Potency entry was “inactive”.

`CCCOc1ccccc1-c1nc2n[nH]nc2c(=O)[nH]1`: the Potency result is “inactive”.

As to `CN1C(=O)CC[C@H]1c1cccnc1`, the Potency entry is “inactive”.

As to `c1cnc(N2CCN(Cc3ccc4c(c3)OCO4)CC2)nc1`, the Potency entry is “inactive”.

With `CCOC(=O)c1cnc2c(cnn2CC)c1NN=C(C)C`, the Potency result is “inactive”.

For the compound `CO[C@@]1(NC(=O)CSCC#N)C(=O)N2C(C(=O)O)=C(CSc3nnnn3C)CS[C@@H]21`, the Potency entry is “inactive”.

As to `CC(=O)Nc1nnc(S(N)(=O)=O)s1`, the Potency result was “inactive”.

As for `COCCOC(=O)C1=C(C)NC(C)=C(C(=O)OC(C)C)C1c1cccc([N+](=O)[O-])c1` (stereo not given), the Potency is 2060 nM (active).

Consider `NC(Cc1ccc(Cl)cc1)C(=O)O` (stereo not given), for which the Potency entry was “inactive”.

In the case of `Cc1nc2sccn2c(=O)c1CCN1CCC(=C(c2ccc(F)cc2)c2ccc(F)cc2)CC1`, the Potency result was “inactive”.

For `COc1ccc(CN(CCN(C)C)c2ccccn2)cc1`, the Potency entry is “inactive”.

For the compound `NC(N)=NC(=O)Cc1c(Cl)cccc1Cl`, the Potency result was “inactive”.

As to `FC(F)(F)c1ccccc1-n1ccnc1`, the Potency entry is “inactive”.

Consider `OC(CCN1CCCCC1)(c1ccccc1)C1CCCCC1` (stereo not given), for which the Potency entry was “inactive”.

In the case of `Brc1c(NC2=NCCN2)ccc2nccnc12`, the Potency result is “inactive”.

For `C[C@]12CCC(=O)C=C1CC[C@@H]1[C@@H]2C(=O)C[C@@]2(C)[C@H]1CC[C@]2(O)C(=O)CO`, the Potency result is “inactive”.

`CCn1ccnc1CC1COc2ccccc2O1` (stereo not given): the Potency result was “inactive”.

For `Cc1ccc(=O)n(-c2ccccc2)c1`, the Potency entry is “inactive”.

With `COc1ccc([C@@H]2Sc3ccccc3N(CCN(C)C)C(=O)[C@@H]2OC(C)=O)cc1`, the Potency entry is “inactive”.

`CCN1CCc2nc(N)oc2CC1`: the Potency result is “inactive”.

In the case of `Cc1ccc(S(=O)(=O)NC(=O)NN2CCCCCC2)cc1`, the Potency result is “inactive”.

As to `Cc1nc2ccccn2c(=O)c1CCN1CCC(C(=O)c2ccc(F)cc2)CC1`, the Potency entry was “inactive”.

`CN(C)C(=O)Oc1cccc([N+](C)(C)C)c1`: the Potency result is “inactive”.

As to `NC(=O)N1c2ccccc2C=Cc2ccccc21`, the Potency entry is “inactive”.

As for `CC(=O)[C@@]1(O)CC[C@H]2[C@@H]3CCC4=CC(=O)CC[C@]4(C)[C@H]3CC[C@@]21C`, the Potency entry is “inactive”.

As for `NS(=O)(=O)c1cc2c(cc1Cl)NC(C1CC3C=CC1C3)NS2(=O)=O` (stereo not given), the Potency entry was “inactive”.

As for `NC(=O)c1ncn([C@@H]2O[C@H](CO)[C@@H](O)[C@H]2O)c1O`, the Potency entry is “inactive”.

As to `Nc1nc(N)c2nc(-c3ccccc3)c(N)nc2n1`, the Potency result was “inactive”.

For `C[C@@H](O)[C@H]1C(=O)N2C(C(=O)O)=C(SCCN=CN)C[C@H]12`, the Potency entry is “inactive”.

Turning to `CCOC(=O)C1=C(C)NC(C)=C(C(=O)OC)C1c1cccc(Cl)c1Cl` (stereo not given), the Potency is 2590 nM (active).

As to `N[C@@H](COP(=O)(O)O)C(=O)O`, the Potency entry is “inactive”.

For the compound `CC(=O)OC(C)C[N+](C)(C)C` (stereo not given), the Potency result was “inactive”.

In the case of `CC(C)COCC(CN(Cc1ccccc1)c1ccccc1)N1CCCC1` (stereo not given), the Potency entry was “inactive”.

Turning to `C=CCc1ccccc1OCC(O)CNC(C)C` (stereo not given), the Potency entry is “inactive”.

For `CN(C(=O)CCCOc1ccc2[nH]c(=O)ccc2c1)C1CCCCC1`, the Potency result is “inactive”.

As for `COC(=O)[C@@H](N)Cc1ccc(O)c(O)c1`, the Potency result was “inactive”.

For the compound `CC(N=C(NC#N)Nc1ccncc1)C(C)(C)C` (stereo not given), the Potency result is “inactive”.

`CCCNC(C)C(=O)Nc1ccccc1C` (stereo not given): the Potency result was “inactive”.
